Where “and” joins values, the source holds several entries; their conditions need not be identical. Identical values can stand only once. This is part of a sample that, as a whole, favours compounds with a hit. Of some 83,000 tested, about 20% had one in any assay.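 Single-dose data. Exposure time 48 hours. Values below 10 considered active.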 Some structures have more than one record in an assay (separate samples or runs), and their calls can disagree. Calls of active or inactive are those of the source.
Tests used:
Experiment in all cases: NCI-60 one-dose screen, 48 h (100 = growth as untreated, 0 = no growth, -100 = all killed)
[1] = system: DU-145 prostate; details: 10 µM
[2] = system: K-562 leukemia; details: 10 µM
[3] = system: MALME-3M melanoma; details: 10 µM
[4] = system: MDA-MB-231 breast; details: 10 µM
[5] = system: RXF 393 renal; details: 10 µM
[6] = system: SF-268 CNS; details: 10 µM
[7] = system: SF-295 CNS; details: 10 µM
[8] = system: SF-539 CNS; details: 10 µM
[9] = system: UACC-257 melanoma; details: 10 µM
[10] = system: M14 melanoma; details: 10 µM
[11] = system: HCT-15 colon; details: 10 µM
[12] = system: HT29 colon; details: 10 µM
[13] = system: SNB-19 CNS; details: 10 µM
[14] = system: U251 CNS; details: 10 µM
[15] = system: PC-3 prostate; details: 10 µM
[16] = system: SK-MEL-5 melanoma; details: 10 µM
[17] = system: UACC-62 melanoma
[18] = system: LOX IMVI melanoma; details: 10 µM
[19] = system: SK-MEL-28 melanoma; details: 10 µM
[20] = system: SNB-75 CNS; details: 10 µM

Measured: growth

O=[N+]([O-])c1cc[n+]([O-])cc1
inactive: [1] 120% | [2] 117% | [3] 101% | [4] 95.9% | [5] 114% | [6] 107% | [7] 101% | [8] 122% | [9] 76.5% | [10] 113% | [11] 112% | [12] 105% | [13] 88.5% | [14] 111% | [15] 101% | [16] 95% | [17]; 10 µM 91.1% | [18] 96.3% | [19] 115%

COc1ccc(C(=O)C(CN(C)C)CN(C)C)cc1
active: [2] -19.4% | [3] -70.7% | [12] -77.3%
inactive: [1] 56.9% | [4] 104% | [5] 63.9% | [6] 96.5% | [7] 102% | [8] 96.3% | [9] 73.1% | [10] 52% | [11] 46.6% | [20] 76.4% | [13] 103% | [14] 102% | [15] 89.6% | [16] 101% | [17]; 10 µM 73.4% | [18] 82.4% | [19] 83.1%

COc1cc([C@@H]2c3cc4c(cc3[C@@H](Nc3ccc(NC(=O)c5cc([N+](=O)[O-])cn5C)cc3)[C@H]3COC(=O)[C@H]23)OCO4)cc(OC)c1O
active: [17]; 100 µM -35.1%

CN(C)CCOC1(Cc2ccc(Cl)cc2Cl)CCC(C(C)(C)C)CC1 (configuration not stated)
15.5% (inactive) and -25.9% (active): [13]
22.7% (inactive) and 7.69% (active): [1]
inactive: [6] 46.1% and 34.9% | [8] 39.7% and 46.6% | [20] 47.1% and 44.2% | [15] 40.8% and 35.7%
30.2% (inactive) and -32.5% (active): [5]
10.2% (inactive) and -63.9% (active): [16]
active: [2] -37.2% and -48.5% | [3] -48.2% and -65.3% | [4] 7.18% and -26.3% | [7] -44% and -69.9% | [9] -33.6% and 2.54% | [10] -34.4% and -59.1% | [11] -11.2% and -80.3% | [12] -37.7% and -58.6% | [14] -95.2% and -100% | [17]; 10 µM -26% and -56.2% | [18] -100% | [19] -58.7% and -50%

C#CCN(Cc1ccc2nc(N)[nH]c(=O)c2c1)c1ccc(C(=O)NC(CCC(=O)O)C(=O)O)cc1 (configuration not stated)
inactive: [1] 48.6% | [2] 58.9% | [3] 86.8% | [5] 72.9% | [6] 70.4% | [7] 99.5% | [9] 92.1% | [10] 44.7% | [11] 65.5% | [12] 62.5% | [20] 86.5% | [14] 89.2% | [15] 64.6% | [16] 100% | [17]; 10 µM 81.6% | [18] 16% | [19] 95.2%
active: [8] 0.195%

Cc1ccc(Sc2ccccc2N)cc1
active: [1] 6.34%
inactive: [2] 108% | [3] 116% | [4] 102% | [5] 67.4% | [6] 98.1% | [7] 88.8% | [8] 114% | [9] 98.5% | [10] 99.5% | [11] 21.2% | [12] 26.1% | [20] 122% | [13] 95.6% | [14] 84.3% | [15] 74.4% | [16] 91.8% | [17]; 10 µM 90.2% | [18] 76.1% | [19] 118%

Cc1cc(N(CCOS(C)(=O)=O)CCOS(C)(=O)=O)ccc1C=Nc1ccc(-c2nc(Cc3ccccc3)sc2C)cc1
inactive: [1] 11.8% | [2] 21.7% | [3] 58% | [4] 77.2% | [5] 45.9% | [6] 39.4% | [7] 12.6% | [8] 15% | [10] 25.8% | [11] 55% | [12] 46.2% | [13] 39.5% | [14] 43.2% | [15] 55% | [16] 45.2% | [17]; 10 µM 37.8% | [18] 34.9%
active: [9] 6.01% | [20] -1.26%

CC1=CC(=C(c2ccc(N)cc2)c2ccc(N)cc2)C=CC1=N
-1.98% (active) and 23.7% (inactive): [20]
6.75% (active) and 10.4% (inactive): [12]
7.6% (active) and 22.4% (inactive): [18]
-12.8% (active) and 62.6% (inactive): [5]
8.88% (active) and 16.1% (inactive): [8]
active: [7] -7.28% | [9] -6.06% and 8.33% | [16] -37.3% and -25.8%
inactive: [1] 18.6% and 38.3% | [2] 21.1% and 24.5% | [6] 26.1% and 29% | [10] 27.4% | [11] 53.9% and 73.4% | [13] 17.9% and 21.6% | [14] 17.4% and 10.6% | [19] 28.8% and 45.9%
6.87% (active) and 21.8% (inactive): [4]
-20.2% (active) and 22.6% (inactive): [17]; 10 µM
0.759% (active) and 56.2% (inactive): [3]
9.47% (active) and 18.5% (inactive): [15]

C=C1C(=O)OC2CC1C(OC(C)=O)C/C(C)=C/CC/C(C)=C\CCC2(C)O (configuration not stated)
inactive: [3] 18.6% | [4] 20.3% | [5] 13.1% | [6] 27.1% | [7] 106% | [8] 11.2% | [9] 58.2% | [10] 16.4% | [20] 19.8% | [13] 51.6% | [14] 33.3% | [15] 18.3% | [16] 55.8% | [17]; 10 µM 44.5%
active: [1] -5% | [2] -40% | [11] -80.1% | [12] -45.1% | [17]; 100 µM -94.6% | [18] 6.22%
